Data: PubChem BioAssay
Calls of active or inactive are those of the source.

Experiments:
[1] = system: Plasmodium falciparum Sir2 (PF13_0152, Sir2A); test: Plasmodium falciparum Sir2A binding compounds – biochemical, small-molecule microarray, 635 nm fluorescence, primary screen (AID 1098); conditions: fluorescence 635 nm, higher = more signal;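 note: score merges spot fluorescence intensity with its signal-to-noise ratio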
[2] = probe aDKK1 binding to arrayed compounds – biochemical, biotinylated probe, 635/667 nm fluorescence, primary screen (AID 1099); conditions: small-molecule microarray, higher = more signal;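 note: score merges 667nm spot fluorescence with signal to noise across triplicate slides; reference of the scale not given here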
[3] = probe aCHRDL2 binding to arrayed compounds – biochemical, biotinylated probe, 635/667 nm fluorescence, primary screen (AID 1100); conditions: small-molecule microarray, higher = more signal
[4] = change in splice reporter luminescence, either direction, cell-based, HEK293, spliceosome inhibition project, primary screen (AID 1101); conditions: HEK293 splicing luciferase reporter, 24 h, higher = more signal, called active from +8 up or from −8 down;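 note: HEK293 cells carrying a splicing-competent luciferase reporter gene; test concentration not given here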
[5] = molecular target: Fibroblast growth factor 10 (Homo sapiens) (UniProt O15520); test: compounds binding fibroblast growth factor 10 – biochemical, small-molecule microarray, 635 nm fluorescence, primary screen (AID 1102); conditions: FGF10 binding, fluorescence 635 nm, higher = more signal
[6] = system: glycogen synthase kinase-3 (GSK3A per assay name; protocol says GSK3B); test: compounds binding glycogen synthase kinase-3 – biochemical, small-molecule microarray, 635 nm fluorescence, GSK3A, primary screen (AID 1103); conditions: fluorescence 635 nm, higher = more signal; note: the record names both GSK3A and GSK3B
[7] = molecular target: Epidermal growth factor receptor (Homo sapiens) (UniProt P00533); test: compounds binding epidermal growth factor receptor – biochemical, small-molecule microarray, 635 nm fluorescence, primary screen (AID 1104); conditions: EGFR binding, higher = more signal;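 note: score merges 667 nm emission intensity with spot signal to noise over triplicate slides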
[8] = molecular target: Follistatin-related protein 3 (Homo sapiens) (UniProt O95633); test: compounds binding follistatin-related protein 3 – biochemical, small-molecule microarray, 635 nm fluorescence, primary screen (AID 1105); conditions: FSTL3 binding, higher = more signal;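 note: score merges emission near 667 nm and signal to noise per printed spot across three slides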
[9] = molecular target: Dickkopf-related protein 1 (Homo sapiens) (UniProt O94907); test: small molecules binding DKK1 protein – biochemical, small-molecule microarray, 635 nm fluorescence scan, primary screen (AID 1106); conditions: higher = more signal;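 note: score merges emission near 667 nm with signal to noise over three replicate slides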
[10] = system: Inhibin beta A chain (activin A); test: small molecules binding activin A – biochemical, small-molecule microarray, 635 nm fluorescence scan, primary screen (AID 1107); conditions: INHBA, higher = more signal;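 note: mouse activin A protein probed at 4.33 µg/mL on printed slides; score merges bound-protein fluorescence near 667 nm with spot signal-to-noise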

Sequence of Fibroblast growth factor 10 (Homo sapiens) (O15520 whole entry, looked up): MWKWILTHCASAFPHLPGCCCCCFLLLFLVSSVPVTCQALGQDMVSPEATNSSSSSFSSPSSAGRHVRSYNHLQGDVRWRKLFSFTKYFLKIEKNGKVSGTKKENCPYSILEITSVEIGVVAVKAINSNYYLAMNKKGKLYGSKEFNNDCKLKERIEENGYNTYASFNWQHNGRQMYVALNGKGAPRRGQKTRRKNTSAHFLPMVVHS
Sequence of Epidermal growth factor receptor (Homo sapiens) (P00533 whole entry, looked up): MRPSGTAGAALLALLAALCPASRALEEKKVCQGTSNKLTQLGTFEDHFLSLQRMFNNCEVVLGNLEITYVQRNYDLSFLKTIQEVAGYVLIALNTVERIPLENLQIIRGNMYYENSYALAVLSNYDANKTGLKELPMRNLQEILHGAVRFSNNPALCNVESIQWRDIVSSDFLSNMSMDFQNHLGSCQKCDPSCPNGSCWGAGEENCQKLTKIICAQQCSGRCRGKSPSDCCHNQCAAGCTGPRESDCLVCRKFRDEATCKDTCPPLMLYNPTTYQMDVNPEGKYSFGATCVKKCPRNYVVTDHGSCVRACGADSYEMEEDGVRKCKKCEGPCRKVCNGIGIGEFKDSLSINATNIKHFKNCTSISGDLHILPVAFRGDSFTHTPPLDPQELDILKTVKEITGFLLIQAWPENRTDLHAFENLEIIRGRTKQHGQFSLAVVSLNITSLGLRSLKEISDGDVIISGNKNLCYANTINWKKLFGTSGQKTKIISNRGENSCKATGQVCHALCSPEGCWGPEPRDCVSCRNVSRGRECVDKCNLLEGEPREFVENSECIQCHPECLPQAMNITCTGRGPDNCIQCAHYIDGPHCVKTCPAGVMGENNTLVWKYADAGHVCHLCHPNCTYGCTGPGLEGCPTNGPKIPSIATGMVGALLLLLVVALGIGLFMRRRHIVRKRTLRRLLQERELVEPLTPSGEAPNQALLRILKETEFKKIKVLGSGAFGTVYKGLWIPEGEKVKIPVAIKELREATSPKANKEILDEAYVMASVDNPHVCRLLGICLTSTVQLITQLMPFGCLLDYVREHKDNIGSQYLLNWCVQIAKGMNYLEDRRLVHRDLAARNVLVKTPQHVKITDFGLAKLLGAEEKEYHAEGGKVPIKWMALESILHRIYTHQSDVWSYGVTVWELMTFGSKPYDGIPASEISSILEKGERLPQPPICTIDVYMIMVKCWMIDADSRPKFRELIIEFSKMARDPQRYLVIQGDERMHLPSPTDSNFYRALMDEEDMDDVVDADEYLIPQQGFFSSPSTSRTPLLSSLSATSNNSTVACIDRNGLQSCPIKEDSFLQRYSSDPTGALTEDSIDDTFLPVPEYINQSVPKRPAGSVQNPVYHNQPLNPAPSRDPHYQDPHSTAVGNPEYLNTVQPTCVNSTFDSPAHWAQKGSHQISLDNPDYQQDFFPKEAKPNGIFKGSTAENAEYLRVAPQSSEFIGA
Sequence of Follistatin-related protein 3 (Homo sapiens) (O95633 whole entry, looked up): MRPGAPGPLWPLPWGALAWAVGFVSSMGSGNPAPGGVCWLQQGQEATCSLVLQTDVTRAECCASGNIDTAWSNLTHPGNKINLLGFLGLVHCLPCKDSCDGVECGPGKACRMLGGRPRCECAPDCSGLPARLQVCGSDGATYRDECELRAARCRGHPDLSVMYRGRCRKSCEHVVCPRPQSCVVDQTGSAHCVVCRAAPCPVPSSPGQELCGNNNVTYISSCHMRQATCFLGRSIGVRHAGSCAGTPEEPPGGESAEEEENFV
Sequence of Dickkopf-related protein 1 (Homo sapiens) (O94907 whole entry, looked up): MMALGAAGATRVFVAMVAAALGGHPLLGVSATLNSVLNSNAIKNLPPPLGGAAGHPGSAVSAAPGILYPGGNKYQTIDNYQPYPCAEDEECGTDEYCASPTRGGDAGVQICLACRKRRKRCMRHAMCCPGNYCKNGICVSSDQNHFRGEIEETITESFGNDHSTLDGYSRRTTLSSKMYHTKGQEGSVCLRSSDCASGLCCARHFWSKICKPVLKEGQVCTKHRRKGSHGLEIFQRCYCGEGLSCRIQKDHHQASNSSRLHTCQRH

| SMILES | composite z-score [1] | composite z-score [2] | composite z-score [3] | z-score [4] | composite z-score [5] | composite z-score [6] | composite z-score [7] | composite z-score [8] | composite z-score [9] | composite z-score [10] |
| --- | --- | --- | --- | --- | --- | --- | --- | --- | --- | --- |
| CCc1cccc(NC(=O)O[C@H]2[C@H](OC(=O)Nc3ccccc3-c3ccccc3)[C@H](OC(=O)Nc3ccccc3-c3ccccc3)[C@@H](OC)O[C@@H]2CO)c1 | 0.477 | 0.632 | 0.444 | 1.93 (inactive) | 1.45 | 1.34 | 0.851 | 1.31 | 0.635 | 0.838 |
| COCCCNC(=O)[C@@]1(c2ccc([N+](=O)[O-])cc2)CC(=O)N(C2CCCCC2)[C@@H]1c1ccc(CO)cc1I | 1.62 | 0.0269 | 0.64 | -1.1 (inactive) | 0.453 | 1.16 | -0.323 | 0.102 | -0.582 | 0.717 |
| CCCCC(=C=CC[C@H](O)c1cccc(OCCO)c1)C[C@H](O)c1cc(Cl)cc(Cl)c1O | 1.28 | -0.152 | -0.214 | -0.109 (inactive) | 1.27 | 0.25 | -0.443 | 0.544 | 0.0244 | 0.295 |
| COCCCNC(=O)[C@@]1(Cc2ccccc2I)c2ccccc2C(=O)N(Cc2ccccc2OC)[C@H]1c1ccc(CO)cc1 | -0.347 | -0.302 | 0.941 | 0.932 (inactive) | -0.0058 | -0.116 | -0.824 | -0.557 | -1.51 | -1.43 |
| COCCCNC(=O)[C@@]1(Cc2ccccc2I)c2ccccc2C(=O)N(Cc2ccccc2C(F)(F)F)[C@H]1c1ccc(CO)cc1 | 0.228 | 0.201 | 0.883 | 0.544 (inactive) | 0.0125 | -0.559 | -1.71 | -0.961 | -1.68 | -0.601 |
| NCCCCCCNC(=O)[C@@H]1C[C@@H]2C(=O)NCC(=O)N2[C@@H]1c1cccc(OCCO)c1 | 1.6 | 0.45 | 0.0888 | -0.734 (inactive) | 1.37 | 1.3 | 0.702 | 0.98 | 1.32 | 1.12 |
| C[C@]12C(=O)N(CCO)[C@@H]3C(=O)N(c4ccc(Cl)cc4)CC=CC31O[C@@H]1/C=C\CCCOC(=O)C12 (stereo not given in full) | -0.617 | -0.128 | 0.776 | 0.178 (inactive) | -1.04 | -1.31 | -1.51 | -1.03 | -1.53 | 0.847 |
| CN1C2C=C(c3ccc(CO)cc3)C(C3C(=O)N(C(N)=O)C(=O)C32)C1C1CC1 (stereo not given) | 0.261 | -0.202 | 0.0427 | 0.0567 (inactive) | -0.241 | -0.32 | -0.127 | -0.722 | -0.188 | -0.586 |
| C=CCNC(=O)[C@H]1[C@@H]2C(=O)O[C@@H](c3ccccc3)[C@@H](c3ccccc3)N2[C@@H](c2ccc(OCCO)cc2)[C@]12C(=O)N(C(=O)OCCOC)c1ccc(C#CCC(C(=O)OC)C(=O)OC)cc12 | 1.4 | 0.713 | 0.997 | 0.345 (inactive) | 1.44 | 1.16 | 0.524 | 1.08 | 0.5 | 0.768 |
| [N-]=[N+]=NCc1ccccc1[C@H]1OC(c2ccc(OCCCO)cc2)=N[C@@]1(CCS(=O)(=O)c1ccccc1)C(=O)O | 0.94 | 0.224 | 0.906 | 0.436 (inactive) | 0.283 | 0.0448 | -0.371 | -0.0142 | -0.697 | 0.839 |
| Cc1ccc(S[C@]2(C(=O)NCc3ccccc3)CC(=O)N(Cc3ccccc3Cl)[C@@H]2c2ccc(CO)cc2)cc1 | 1.07 | 0.169 | 0.603 | -0.419 (inactive) | -0.35 | 0.165 | -1.31 | -0.648 | -0.743 | 0.0073 |
| O=C1O[C@H](c2ccccc2)[C@H](c2ccccc2)N2[C@H]1[C@@H](C(=O)O)[C@]1(C(=O)Nc3ccccc31)[C@H]2c1ccc(OCCO)cc1 | 0.975 | -0.0668 | -0.0097 | -0.749 (inactive) | 0.141 | -0.0583 | -0.055 | 0.0497 | -0.449 | 0.601 |
| O=C1C2C=CC(C(O)C3CC=CCC3)N(Nc3ccc([N+](=O)[O-])cc3)C2C(=O)N1c1ccccc1 (stereo not given) | 0.811 | 1.47 | 1.03 | 0.809 (inactive) | 1 | 1.1 | 0.619 | 1.44 | 0.386 | 1.2 |
| C=CCNC(=O)[C@@H]1[C@H]2C(=O)O[C@H](c3ccccc3)[C@H](c3ccccc3)N2[C@H](c2ccc(OCCO)cc2)[C@@]12C(=O)Nc1ccc(C#CC3=CCCCC3)cc12 | 1.11 | -0.297 | -0.299 | -0.384 (inactive) | 1.17 | 1.21 | 0.39 | 0.882 | 0.586 | -0.621 |
| [N-]=[N+]=NCc1ccccc1[C@H]1OC(c2ccc(OCCCO)cc2)=N[C@@]1(Cc1ccccc1N=[N+]=[N-])C(=O)O | 1.07 | 1.08 | 0.904 | 0.258 (inactive) | 0.716 | 1.03 | -0.0317 | 0.783 | -0.107 | 0.987 |
| N#Cc1ccc(NN2C(C(O)c3ccc(B(O)O)cc3)C=CC3CN(c4ccccc4)C(=O)C32)cc1 (stereo not given) | 0.35 | 0.0933 | 0.584 | 0.441 (inactive) | -0.792 | -0.824 | -0.533 | -0.172 | -0.445 | 0.462 |

| SMILES | composite z-score [1] | composite z-score [2] | composite z-score [3] | z-score [4] | composite z-score [5] | composite z-score [6] | composite z-score [7] | composite z-score [8] | composite z-score [9] | composite z-score [10] |
| --- | --- | --- | --- | --- | --- | --- | --- | --- | --- | --- |
| O=C(O)C1=CC[C@H]2C(=O)N(c3ccccc3)C(=O)[C@@H]12 | 0.767 | 0.45 | 0.682 | 0.727 (inactive) | 0.855 | 1.04 | 0.325 | 1.11 | 0.0793 | 1.23 |
| CN(C)CCCC[C@@H]1NC(=O)[C@H]2C[C@@H](C(=O)NCCCCCCNC(=O)CS)[C@@H](c3cccc(OCCO)c3)N2C1=O | 0.872 | 0.094 | 0.366 | 0.624 (inactive) | 0.124 | 0.846 | -0.166 | -0.606 | 0.156 | -0.364 |
| C=CCC(OC(C)=O)[C@@H]1[C@@H](N(Cc2ccc(-c3ccccc3)cc2)C(=O)Cc2ccc(OC)cc2)c2cc(OCCCO)ccc2N1C(=O)c1ccc2ccccc2c1 (stereo not given in full) | 0.0435 | 0.0361 | -0.002 | -0.147 (inactive) | -0.0566 | -0.0533 | -0.0792 | 0.538 | -0.0863 | 1.17 |
| COCCOC(=O)N1C(=O)[C@@]2(c3cc(C#CCCO)ccc31)[C@H](C(=O)N1CCN(c3ncccn3)CC1)[C@H]1C(=O)O[C@H](c3ccccc3)[C@H](c3ccccc3)N1[C@@H]2c1ccc(OCCO)cc1 | 1.24 | -0.019 | 0.349 | -1.1 (inactive) | 1.22 | 0.823 | 0.592 | 1.38 | 0.514 | 0.356 |
| COCCOC(=O)N1C(=O)[C@@]2(c3cc(C#CCNC(N)=O)ccc31)[C@H](c1ccccc1OCCO)N1[C@H](c3ccccc3)[C@H](c3ccccc3)OC(=O)[C@H]1[C@@H]2C(=O)N1CCCCCCC1 | 1.42 | 0.784 | 0.735 | -0.402 (inactive) | 0.739 | 1.11 | 0.5 | 1.23 | 0.557 | 1.44 |
| CC(C)N1CC=CC23O[C@@H]4/C=C\CCCOC(=O)C4[C@H]2C(=O)N(C(C)CO)[C@@H]3C1=O (stereo not given in full) | 0.748 | -0.4 | 0.44 | -1.09 (inactive) | -0.663 | -1.02 | -0.962 | -0.849 | -1.35 | 0.493 |
| C=C[C@H](C)[C@@H](OC(=O)Nc1ccc(SC)cc1)c1ccc(OCCO)cc1 | 1.11 | -0.189 | 0.529 | -1.36 (inactive) | 1.02 | 0.321 | -0.359 | 0.379 | -0.395 | 0.246 |
| COC(=O)[C@@]1(Cc2ccccc2)[C@H]2c3cc(C(=O)N(C)C)n(CCF)c3C[C@H]2CN1C(=O)c1ccccc1 | 1.56 | 1.27 | 1.42 | -1.72 (inactive) | -0.0624 | 0.0979 | -0.469 | 0.0598 | -1.23 | -0.711 |
| CC(=O)NCCCC[C@@H]1NC(=O)[C@H]2C[C@@H](C(=O)NCCCCCN)[C@@H](c3ccc(O)cc3)N2C1=O | 0.863 | 0.316 | 0.17 | 0.0809 (inactive) | 0.544 | 1.29 | 0.511 | 0.777 | 1.02 | 0.792 |
| COc1ccc(C(=O)Nc2ccc(CN3C(=O)[C@]4(O[C@H](CC(=O)N(CCO)Cc5ccccc5)[C@@H]([Si](C)(C)c5ccc(OC)cc5)[C@@H]4C)c4ccccc43)cc2)cc1 | 1.11 | -0.0522 | -0.338 | -1.88 (inactive) | 1.34 | 0.956 | 0.918 | 1.34 | 1.1 | 0.842 |
| COc1ccc([Si](C)(C)[C@@H]2[C@@H](CC(=O)N3Cc4ccccc4C[C@H]3CO)O[C@]3(C(=O)N(Cc4ccc(I)cc4)c4ccccc43)[C@H]2C)cc1 | 0.458 | -0.128 | -0.357 | -1.36 (inactive) | 1.12 | 0.66 | 1.22 | 1.36 | 1.45 | 1.52 |
| COC(=O)C1=CC(CCCO)=CC(c2ccc(CN3CCCC3)cc2)N(C)C=C1C(=O)OC (stereo not given) | 1.65 | 0.629 | 0.549 | 0.657 (inactive) | 0.883 | -0.302 | -0.138 | 0.345 | -0.36 | 0.861 |
| O=C1c2ccccc2[C@](Cc2ccccc2I)(C(=O)NCCN2CCOCC2)[C@H](c2ccc(CO)cc2)N1Cc1ccccc1C(F)(F)F | 0.655 | -0.0516 | 0.358 | -0.0322 (inactive) | 0.275 | 0.484 | -0.288 | 0.276 | -0.419 | 0.734 |
| O=C1O[C@H](c2ccccc2)[C@H](c2ccccc2)N2[C@H]1[C@@H](C(=O)Nc1nc3ccccc3s1)[C@]1(C(=O)Nc3ccccc31)[C@H]2c1ccccc1OCCO | 1.42 | 0.0289 | 0.505 | -0.539 (inactive) | 0.475 | 0.901 | -0.115 | 0.399 | -0.086 | 0.121 |
| C=CCN1C(=O)[C@@]2(O[C@@H](CCO)[C@H]([Si](C)(C)c3ccc(OC)cc3)[C@H]2C)c2cc(N3CCCCC3=O)ccc21 | 0.774 | -0.0333 | 0.0918 | -2.02 (inactive) | 0.839 | 0.399 | 0.169 | 0.547 | 0.342 | 0.488 |
